Source: PubChem (The Scripps Research Institute Molecular Screening Center)
An excerpt weighted towards active compounds, which were near 1.1% of everything screened.
OPRM1-OPRD1 inv: inverse agonist of human OPRM1-OPRD1 heterodimerization; P35372+P41143; cell-based MOR-DOR heterodimer luminescence, inverse agonism; inhibition, % at 9.3 µM; 0.21% of 340,000 active; in the data active means inhibition above about 22%, passing the limit was not always enough;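 further: 0% = cells with DMSO and 100% = wells without cells with DMSO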
HTR5A inv ag: counter-screen for OPRM1-OPRD1 inverse agonists: human HTR5A inverse agonism | 0.083% of 340,000 active | HTR5A cell line, luminescence | AID 504634 | inhibition, % at 9.3 µM; in the data active means inhibition mostly above about 23%, no sharp cut-off; inactive means mostly below about 18%;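 further: 0% = cells with DMSO and 100% = no-cell wells with DMSO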
Target sequence (P47898 whole entry, looked up): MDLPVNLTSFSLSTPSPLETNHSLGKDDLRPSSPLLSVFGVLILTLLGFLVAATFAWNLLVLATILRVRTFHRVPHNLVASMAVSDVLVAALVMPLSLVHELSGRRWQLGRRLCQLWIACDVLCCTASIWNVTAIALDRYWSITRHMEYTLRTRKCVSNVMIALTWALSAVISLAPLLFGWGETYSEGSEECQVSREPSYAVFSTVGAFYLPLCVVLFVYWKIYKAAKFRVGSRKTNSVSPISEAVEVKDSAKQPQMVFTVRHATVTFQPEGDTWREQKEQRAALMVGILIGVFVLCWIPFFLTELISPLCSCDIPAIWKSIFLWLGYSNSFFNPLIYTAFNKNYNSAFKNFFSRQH
HTR5A ag: counter-screen for OPRM1-OPRD1 agonists: human HTR5A agonism | HTR5A agonist assay, luminescence, cell-based | activation, % at 9.3 µM | P47898 | 0.61% of 340,000 active; in the data active means activation mostly above about 9.5%, no sharp cut-off; inactive means mostly below about 7.6%;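 further: 0% = cells with vehicle only and 100% = reference agonist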
MOR-DOR ag: agonists of human mu-delta opioid receptor heterodimerization. P35372+P41143. cells, OPRM1-OPRD1 heterodimerization, luminescence. activation, % at 9.3 µM. 0.3% of 340,000 active. AID 504326; in the data active means activation above about 18%;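 further: 0% = vehicle-treated cells and 100% = reference agonist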
* = called active by the depositor.

SMILES | OPRM1-OPRD1 inv | HTR5A inv ag | HTR5A ag | MOR-DOR ag
COC(=O)c1c(NC(=O)CSc2n[nH]c(N)n2)sc(C)c1C | 8 | 0 | -1 | -1
CC[C@]12C(=O)N(C)C[C@H]([C@@H]3C(=O)N(Cc4ccccc4)C(=O)[C@@H]31)N2C(=O)c1ccc(F)cc1 | 6 | -4 | 1 | -1
CCOC(=O)c1ccc(Nc2sc(C(=O)c3cccc([N+](=O)[O-])c3)c(N)c2C#N)cc1 | 12 | 8 | -2 | -2
Cc1cc(NC(=O)CN2CCN(S(=O)(=O)c3ccc4ccccc4c3)CC2)no1 | -28 | -36 | 10* | 5
CCCc1nnc(SCC(=O)N2CCOCC2)n1Cc1ccco1 | -17 | 0 | 9.6* | 3
O=C(NC1CC1)C1CCN(C2CCN(C(=O)CC3=CCCCC3)CC2)CC1 | 22 | 10 | -4 | -4
Cc1c(Cl)cccc1NC(=S)NCC(C)C | -3 | -1 | 0 | 0
COc1ccc(-c2ccc(SCC(=O)N3CCCC3)nn2)cc1OC | 0 | -20 | 11* | 0
COc1cc(C(=O)OCC(=O)Nc2ccc(N3CCOCC3)cc2)ccc1OCC(C)C | -2 | 12 | -5 | 0
CC(C)C[C@@H](CN)NC(=O)c1nc[nH]c1C(=O)N[C@@H](C)C(=O)CNC[C@H](C)NC(=O)c1nc[nH]c1C(=O)N[C@@H](CC(=O)O)C(=O)O | 9 | 22 | -7 | -2
CCOc1ccc(CN2CCN(CC(O)Cn3c4ccccc4c4ccccc43)CC2)cc1 (stereo not given) | -7 | 3 | 8 | 1
O=C(NNC(=O)c1ccc2ccccc2c1)c1ccc(Cl)c(Cl)c1 | 17 | 2 | 0 | -4
C=CCN1C=C2C(=O)C(C)(OC(=O)C3CCCC3)C(=O)C(c3ccccc3)=C2C=C1CCCC(=O)OC (stereo not given) | -32 | 22 | 12* | 6
CC(C)CC(NS(=O)(=O)c1ccc2c(c1)oc(=O)n2C)C(=O)NCc1cccnc1 (stereo not given) | 15 | 2 | -1 | -2
Cn1c(N)c(C(=O)COC(=O)C2(c3ccc(F)cc3)CCCC2)c(=O)n(C)c1=O | -8 | 18 | 8.4* | 1
Cc1cc(C)nc(N2CCCC(C(=O)NCc3cccc(C(F)(F)F)c3)C2)n1 (stereo not given) | 12 | -12 | 12* | -2
COc1ccc(CC(=O)Nc2ccc(F)c(F)c2F)cc1S(=O)(=O)N1CCOCC1 | 12 | 11 | -3 | -2
COc1cccc(C(=O)COc2ccc3ccc(=O)oc3c2)c1 | 9 | -33 | 12* | -1
COc1ccc(-c2ccc(SCC(=O)N3CCOCC3)nn2)cc1OC | 8 | 2 | 0 | -1
COCc1ccc(C(=O)N2CCCC(Nc3ccc(C(C)C)cc3)C2)o1 (stereo not given) | 6 | 8 | 11 | -1
O=C(COc1ccc(Br)cc1CO)Nc1ccc(S(=O)(=O)N2CCCCC2)cc1 | -26 | -7 | 2 | 5
C[C@H](CO)N1C[C@H](C)[C@H](CN(C)Cc2ccc(-c3ccccc3)cc2)Oc2ccc(NS(=O)(=O)c3ccccc3)cc2CC1=O | -24 | -23 | 14* | 4
Cc1ccc(C)c(S(=O)(=O)NCc2cccnc2)c1 | 11 | -27 | -3 | -2
COc1cc(NC(=O)CCCN2C(=O)NC(C)(C)C2=O)cc(OC)c1 | 5 | -22 | 8 | -1
OCCN=C1CCCc2c1[nH]c1ccc(Cl)cc21 | -15 | -7 | 13* | 3
SMILES | OPRM1-OPRD1 inv | HTR5A inv ag | HTR5A ag | MOR-DOR ag
OC12CC3C[C@H](C1)C(N1CCOCC1)[C@@H](C3)C2 (stereo not given in full) | 5 | -35 | 10* | -1
CCCCc1ccc(NC(=S)N2CCCC2)cc1 | 12 | -45 | 12* | -2
c1ccc(-c2nnc(N3CCN(c4ccccn4)CC3)c3ccccc23)cc1 | 1 | -1 | 0 | 0
O=C(COC(=O)C1=COCCO1)NCc1ccc(Cl)cc1 | 7 | -36 | 13* | -1
CCOC(=O)C1CCCN(c2cc(=O)n(C3CCCCC3)c(=O)[nH]2)C1 (stereo not given) | -32 | 28 | -2 | 5
CCN(CC)S(=O)(=O)c1ccc(NC(=O)Nc2cccc(C(F)(F)F)c2)cc1 | -31 | 13 | 13* | 6
FC(F)(F)c1cnc(NNC(=S)Nc2ccc(Cl)cc2)c(Cl)c1 | 49* | 49* | -10 | -10
CCCCOc1ccc(C2(C)CC(=O)NC2=O)cc1 (stereo not given) | 7 | -18 | 12* | -2
CCOC(=O)N/N=C/c1cn(Cc2ccc(Cl)cc2)c2ccccc12 | 7 | -5 | 2 | -1
CCOc1ccc(CCNC(=O)CSCC(=O)Nc2cccc(C)c2)cc1OCC | 13 | -10 | 4 | -2
O=C(CNc1cccc(S(=O)(=O)N2CCCC2)c1)Nc1cccc(C(F)(F)F)c1 | -2 | -24 | 8 | 1
COC(=O)c1cc(=O)n(-c2ccc(C(F)(F)F)cc2)[nH]1 | 5 | 5 | 1 | -1
COc1ccccc1C(CNC(=O)c1cccc(NS(=O)(=O)c2ccc(C)c(F)c2)c1)N(C)C (stereo not given) | -44 | -2 | 1 | 7
COC(=O)Nc1ccc(SCC(=O)c2cccc([N+](=O)[O-])c2)cc1 | 20 | 12 | -3 | -4
CC(=O)Nc1cc(OC(C)=O)c2nonc2c1OC(C)=O | -134 | -11 | 10 | 23*
Fc1ccc(NC(=S)NNc2ncc(C(F)(F)F)cc2Cl)c(F)c1 | 56* | 39* | -15 | -10
CN(C(=O)c1cccc(NC(=O)Cc2cccc(NC(=O)C3CCN(C(=O)c4ccccc4)CC3)c2)c1)C1CC1 | 4 | -31 | 9.1* | -1
CCCCOC(=O)Nc1ccc(N2CCCCC2)cc1 | -10 | 6 | 9.6* | 2
O=C(NNC(=O)c1ccc2nc[nH]c2c1)c1ccccc1 | 0 | -16 | 6 | 0
COCc1c(C(=O)N/N=C(/C)c2ccc(OCc3ccccc3)cc2)nnn1-c1nonc1N | 22 | 11 | -2 | -4
CC(C)(C)OC(=O)NC(CNCc1ccccc1)Cc1ccccc1 (stereo not given) | -44 | -10 | -1 | 8
COc1cccc(C(=O)Nc2ccc3c(cc2=O)[C@@H](NC(C)=O)CCc2cc(OC)c(OC)c(OC)c2-3)c1 | -6 | -194 | 52* | 1
COc1ccc(C(=O)N/N=C\c2ccc(OC)c(COc3ccccc3Br)c2)c(OC)c1 | -21 | -20 | 10* | 3
COc1ccc(S(=O)(=O)N2CCN(CC(=O)Nc3sccc3C(N)=O)CC2)cc1OC | -3 | 4 | -2 | 1
CC(=O)c1ccc(NC(=O)CSc2ccsc2[N+](=O)[O-])cc1 | 10 | -22 | 9.4* | -2
Cc1ccc(S(=O)(=O)Nc2c(NC3CCCCC3)c3ccccc3oc2=O)cc1 | -1 | 4 | 13* | 0
CC1=CC(C)C2(COC(=O)Nc3ccccc3)COC(C)C1C2C (stereo not given) | -42 | -4 | 1 | 7
O=C(CSc1ccsc1[N+](=O)[O-])Nc1cc(F)ccc1F | 8 | 6 | -3 | -2
CCc1ccc(CN2CCC(Oc3ccc(C(=O)N4CCCC4)cc3)CC2)cc1 | 16 | 5 | 1 | -5
O=C(NCC1(c2ccccc2)CCCC1)c1ccccc1 | 4 | 21 | 2 | -1
